Out of some 68,000 compounds screened, about 2,700 (4%) showed an effect of 50% or more. Shown is part of a subset that was picked to be rich in strong results.
System: Plasmodium berghei
Test: Screen against P. berghei liver stage (PbLuc), transformed with Luciferase, at 2uM
Assay type: functional, HepG2
Settings: tested at 2 uM

SMILES | INHIBITION
COc1c(CNCc2ccnc(N(C)C)c2)c(C(C)C)nn1C | 18.85%
CCc1cn[nH]c1C1CCCN(C(=O)c2cnc(NC(C)C)nc2)C1 (stereo unspecified) | 56.49%
COCC(Nc1ncnc2sc(C(=O)O)c(C)c12)c1ccnn1C (stereo unspecified) | -1.87%
COCC1Cn2nnc(-c3cnn(C)c3)c2CN1Cc1ccco1 (stereo unspecified) | 14.97%
COCCC1(C(=O)O)CCCN(C(=O)c2cc(C)oc2C)C1 (stereo unspecified) | -11.55%
c1cc(CN2CCCN(c3ccc4cc[nH]c4n3)CC2)ccn1 | 45.82%
NCC1CCCCN1C(=O)Cc1cccc(Cl)c1 (stereo unspecified) | -22.89%
COc1cc(CNCC(C)O)cc(Cl)c1OCc1ccc(C)cc1 (stereo unspecified) | 44.51%
Cc1ccc2[nH]c(CN(C)c3cc(CCN)nc(C)n3)nc2c1 | -56.42%
O=C(NC1CCN(C(=O)C2CCCCC2)C1)c1ccncc1Cl (stereo unspecified) | -56.84%
Cc1nc(N2CCC3(CCCNC3=O)C2)nc2c1CCCC2 (stereo unspecified) | 62%
N#Cc1ccc(CN2CCNC(=O)C2c2cccs2)cc1 (stereo unspecified) | -15.67%
COCCO[C@H]1CCN(C(=O)c2ccoc2C)[C@H]1Cc1cnn(C)c1 | 5.35%
Cc1nc(C)n(CC2CN(S(C)(=O)=O)Cc3nccn3C2)n1 (stereo unspecified) | 26.66%
CCOC1CCN(CC(=O)Nc2oc(C)c3c(C)n[nH]c(=O)c23)CC1 | 52.52%
Cc1ccc(-c2noc([C@@H]3C[C@H](NC(=O)CC(C)(C)C)CN3C)n2)cc1 | 29.3%

SMILES | INHIBITION
CCNC(=O)[C@@H]1CCCN1C1(C(=O)NC)CCC1 | 10.65%
O=C(Cn1cccn1)NCC1CCCN(Cc2ccccc2)C1 (stereo unspecified) | 81.59%
O=C(NCCNc1ncccn1)C1CC(=O)N(CC2CC2)C1 (stereo unspecified) | 4.96%
CCOc1cc(CN(C)CCC#N)ccc1OC(F)F | 14.17%
Cc1nnc2n1CCN(Cc1csc(-c3cnn(C)c3)n1)C2 | 57.34%
c1c(CN2CCCC2)nc2n1CCNC2 | -102.41%
C=C(C)COc1cccc(C(=O)N(CC)Cc2noc(C)n2)c1 | 76.82%
CN1CCN(C(=O)c2cnn(-c3ccccc3Cl)c2)CC1 | -1.02%
CCOC(=O)N1CCN(C(=O)C2Cc3ccccc3CN2C)CC1 (stereo unspecified) | -55.24%
COCc1ccccc1NC(=O)c1ccoc1 | -38.36%
CN(C)Cc1ccc(C2CCCCN2C(=O)c2ncccc2O)cc1 (stereo unspecified) | 56.16%
CC(=O)NCCNC(=O)Nc1ccc(C)cc1OCc1ccccc1 | 3.22%
CC(=O)c1ccccc1-c1cc(C(=O)O)cc(S(=O)(=O)NC(C)C)c1 | 17.48%
CCn1ccnc1CN1CCN(CC(O)CN2CCOCC2)CC1 (stereo unspecified) | 38.68%
Cc1ccc(C(=O)N2CCC3(CCC(C(=O)NCC4CC4)O3)CC2)o1 (stereo unspecified) | 38.09%

— ChEMBL document CHEMBL4513216, “Probing the Open Global Health Chemical Diversity Library for Multistage-Active Starting Points for Next-Generation Antimalarials” (ACS Infect Dis, 2020)
